Outcome and AC50 data for 29 compounds are collected here from PubChem BioAssay (EPA / NIEHS).

Assay [1] can be described thus: ATG_TAL_CIS: Attagene CIS-FACTORIAL HepG2 Assay for human TAL Basal Promoter (AID 2282966).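 Further: background control endpoint measuring basal TAL promoter reporter mRNA not a specific factor.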 As to conditions: HepG2 Attagene cis-factorial TAL promoter reporter; actives raise or lower the signal. An outline of the steps: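 Fluorescence of labelled reporter cDNA fragments, resolved by capillary electrophoresis, gave the readout. Human HepG2 liver cells carried transiently transfected cis-element reporter units and were treated for 24 hours; activity was fitted bidirectionally against DMSO.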

Assay [2] in a line: ATG_TGFb_CIS: Attagene CIS-FACTORIAL HepG2 Assay for human Transforming Growth Factor (TGF) (AID 2282967). As to conditions: HepG2 Attagene CIS TGFb reporter, mRNA transcription; actives raise or lower the signal. An outline of the steps:
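Transient MRTU transfection of HepG2 (FuGene 6). Dose 24 h. TriZol RNA, oligo(dT) RT, PCR, 6-FAM primer extension, HpaI cut, CE. Bidirectional fit, DMSO = baseline.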

Assay [3] is described as follows: ATG_VDRE_CIS: Attagene CIS-FACTORIAL HepG2 Assay for human Vitamin D Receptor Element (VDRE) (AID 2282968). The following applies: HepG2 VDRE cis-reporter transcription, actives raise or lower the signal. The gist of the method:
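In transiently transfected HepG2 liver cells, gain or loss of reporter mRNA after 24 h exposure is scored relative to DMSO, using fluorescence detection by capillary electrophoresis of RT-PCR products.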

Assay [4] deals with Nuclear receptor subfamily 1 group I member 3 (Homo sapiens) (UniProt Q14994). In words: ATG_CAR_TRANS: Attagene TRANS-FACTORIAL HepG2 Assay for human Constitutive Androstane Receptor (CAR) (AID 2282969; active means hit-call score of the fitted dose curve at least 0.9, where 1 is the maximum;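 further: activators raise reporter mRNA above DMSO so AC50 marks induction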). As to conditions: HepG2 Attagene TRANS-FACTORIAL CAR reporter. An outline of the steps:
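Readout is reporter mRNA induction, quantified by fluorescent primer extension and capillary electrophoresis after RT-PCR. Cells were HepG2 transiently carrying chimeric NR-Gal4 constructs with GAL4-UAS reporters, treated for 24 h; activity scored upward from DMSO.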

Assay [5] deals with Estrogen receptor (Homo sapiens) (UniProt P03372). In words: ATG_ERa_TRANS: Attagene TRANS-FACTORIAL HepG2 Assay for human Estrogen Receptor alpha (ERa) (AID 2282970; active means hit-call score of the fitted dose curve at least 0.9, where 1 is the maximum). The following applies: HepG2 Attagene TRANS ERa GAL4 reporter, mRNA. The gist of the method:
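Human liver HepG2, transient transfection of multiple GAL4-UAS reporter units; TRANS format (exogenous NR-Gal4 chimera). 24 h dosing. Readout: reporter mRNA, RT-PCR, 6-FAM primer extension, HpaI digest, capillary electrophoresis. Positive direction vs DMSO.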

The target of assay [6] is Steroid hormone receptor ERR1 (Homo sapiens) (UniProt P11474). In words: ATG_ERRa_TRANS: Attagene TRANS-FACTORIAL HepG2 Assay for human Estrogen-Related Receptor alpha (ERRa) (AID 2282971; active means hit-call score of the fitted dose curve at least 0.9, where 1 is the maximum). The following applies: HepG2 Attagene TRANS reporter, ERRa transactivation. The gist of the method:
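Reporter transcript induction was quantified by RT-PCR and capillary electrophoresis of FAM-labelled, HpaI-cut products after 24 h treatment of HepG2 cells carrying transiently transfected GAL4-UAS reporter units and an exogenous ERRa-Gal4 fusion; activity scored as increase over DMSO.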

Assay [7] addresses X-box-binding protein 1 (Homo sapiens) (UniProt P17861). Kind of assay: ATG_Xbp1_CIS: Attagene CIS-FACTORIAL HepG2 Assay for human X-box Binding Protein 1 (XBP1) (AID 2282972). The following applies: HepG2 XBP1 cis-element reporter, Attagene multiplex; actives raise or lower the signal. An outline of the steps: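 HepG2 cells transiently transfected with cis-regulated multiple reporter transcription units; endogenous transcription factor activity measured 24 hours after chemical dosing. Reporter mRNA quantified by RT-PCR, 6-FAM primer extension, HpaI digestion and capillary electrophoresis; bidirectional fitting versus DMSO.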

A short description of assay [8]: ATG_M_19_TRANS: Attagene TRANS-FACTORIAL HepG2 Assay for M19 Transcription Factor (Internal Marker) (AID 2282974; active means hit-call score of the fitted dose curve at least 0.9, where 1 is the maximum). As to conditions: HepG2 Attagene TRANS-FACTORIAL M19 internal marker reporter. The gist of the method: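 Multiplexed TRANS format: HepG2 liver cells bearing transient GAL4-UAS reporter units, chemical treatment 24 h, reporter transcripts quantified by RT-PCR plus capillary electrophoresis. DMSO defines baseline.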

Assay [9] has as its target Estrogen-related receptor gamma (Homo sapiens) (UniProt P62508). Kind of assay: ATG_ERRg_TRANS: Attagene TRANS-FACTORIAL HepG2 Assay for human Estrogen-Related Receptor gamma (ERRg) (AID 2282977; active means hit-call score of the fitted dose curve at least 0.9, where 1 is the maximum;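 further: hits increase reporter signal over DMSO so potencies reflect activators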). The following applies: HepG2 Attagene TRANS reporter, ERRg transactivation. An outline of the steps:
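HepG2 cells transiently transfected with multiplexed GAL4-UAS reporter units and chimeric NR-Gal4 constructs were exposed to test chemicals for 24 h. Reporter mRNA was measured by RT-PCR, 6-FAM primer extension, HpaI digestion and capillary electrophoresis; gain-of-signal versus DMSO.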

A short description of assay [10]: ATG_GAL4_TRANS: Attagene TRANS-FACTORIAL HepG2 Assay for GAL4 (Internal Marker) (AID 2282976; active means hit-call score of the fitted dose curve at least 0.9, where 1 is the maximum). As to conditions: HepG2 Attagene TRANS GAL4 internal marker reporter. The gist of the method: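 First, HepG2 cells were transfected with reporter units under GAL4-UAS control. Next, they were treated with chemical for 24 h. Finally, RNA was reverse-transcribed, PCR-amplified, FAM-labelled and resolved by capillary electrophoresis, with induction scored against DMSO.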

Records with an inconclusive call do not appear. The source made the active and inactive calls. How the source made its calls, unless noted: active means hit-call score of the fitted dose curve at least 0.9, where 1 is the maximum; inactive means score below 0.9.

Estrogen receptor (Homo sapiens), sequence (P03372 whole entry, looked up, the tested form may be a part): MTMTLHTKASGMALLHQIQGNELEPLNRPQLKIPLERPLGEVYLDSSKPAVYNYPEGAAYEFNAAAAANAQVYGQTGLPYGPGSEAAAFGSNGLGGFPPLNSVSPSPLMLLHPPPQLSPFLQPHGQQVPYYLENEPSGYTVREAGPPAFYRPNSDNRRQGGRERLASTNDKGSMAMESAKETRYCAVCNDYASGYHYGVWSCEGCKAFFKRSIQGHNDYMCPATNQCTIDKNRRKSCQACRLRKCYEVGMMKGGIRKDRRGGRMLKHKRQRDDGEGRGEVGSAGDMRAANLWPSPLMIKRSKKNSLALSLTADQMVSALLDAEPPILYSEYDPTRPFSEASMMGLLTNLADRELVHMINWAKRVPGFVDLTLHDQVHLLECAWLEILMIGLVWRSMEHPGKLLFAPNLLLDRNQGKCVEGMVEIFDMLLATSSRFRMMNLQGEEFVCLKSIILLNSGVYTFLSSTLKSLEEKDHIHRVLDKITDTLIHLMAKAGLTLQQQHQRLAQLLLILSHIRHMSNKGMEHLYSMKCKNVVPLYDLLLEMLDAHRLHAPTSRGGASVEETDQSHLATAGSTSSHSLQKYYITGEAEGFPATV
Nuclear receptor subfamily 1 group I member 3 (Homo sapiens), sequence (Q14994 whole entry, looked up, the tested form may be a part): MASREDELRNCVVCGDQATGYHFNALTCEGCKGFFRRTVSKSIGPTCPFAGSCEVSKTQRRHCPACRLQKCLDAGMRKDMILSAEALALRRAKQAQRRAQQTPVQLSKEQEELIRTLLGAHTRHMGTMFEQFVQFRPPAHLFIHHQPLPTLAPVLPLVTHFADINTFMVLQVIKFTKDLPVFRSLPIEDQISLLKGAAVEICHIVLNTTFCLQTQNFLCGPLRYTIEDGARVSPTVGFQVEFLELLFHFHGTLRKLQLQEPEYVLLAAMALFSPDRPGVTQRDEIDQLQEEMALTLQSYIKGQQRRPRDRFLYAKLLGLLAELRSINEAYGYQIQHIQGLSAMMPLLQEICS
Estrogen-related receptor gamma (Homo sapiens), sequence (P62508 whole entry, looked up, the tested form may be a part): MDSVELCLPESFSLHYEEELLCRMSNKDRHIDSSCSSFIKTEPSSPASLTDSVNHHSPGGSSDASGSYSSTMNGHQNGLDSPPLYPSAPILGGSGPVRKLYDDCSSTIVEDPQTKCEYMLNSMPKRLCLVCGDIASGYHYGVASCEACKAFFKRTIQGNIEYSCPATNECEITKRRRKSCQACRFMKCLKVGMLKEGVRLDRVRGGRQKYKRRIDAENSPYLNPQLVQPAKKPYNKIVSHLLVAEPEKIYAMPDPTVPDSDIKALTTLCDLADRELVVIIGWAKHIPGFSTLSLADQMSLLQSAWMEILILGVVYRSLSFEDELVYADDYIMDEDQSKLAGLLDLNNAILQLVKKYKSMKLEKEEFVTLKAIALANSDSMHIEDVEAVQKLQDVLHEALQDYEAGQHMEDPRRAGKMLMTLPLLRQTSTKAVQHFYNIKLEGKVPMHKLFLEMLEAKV
Steroid hormone receptor ERR1 (Homo sapiens), sequence (P11474 whole entry, looked up, the tested form may be a part): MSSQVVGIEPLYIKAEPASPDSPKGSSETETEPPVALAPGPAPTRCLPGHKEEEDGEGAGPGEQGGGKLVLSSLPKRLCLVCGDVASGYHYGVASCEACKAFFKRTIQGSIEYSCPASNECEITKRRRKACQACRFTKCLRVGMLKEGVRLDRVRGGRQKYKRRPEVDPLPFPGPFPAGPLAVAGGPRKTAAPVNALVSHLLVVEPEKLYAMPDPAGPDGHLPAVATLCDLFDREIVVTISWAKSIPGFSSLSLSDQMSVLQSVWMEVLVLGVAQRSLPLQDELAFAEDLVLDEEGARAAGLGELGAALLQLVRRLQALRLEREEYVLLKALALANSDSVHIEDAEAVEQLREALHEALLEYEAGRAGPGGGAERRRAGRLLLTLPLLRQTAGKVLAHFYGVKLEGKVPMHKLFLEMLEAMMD
X-box-binding protein 1 (Homo sapiens), sequence (P17861 whole entry, looked up): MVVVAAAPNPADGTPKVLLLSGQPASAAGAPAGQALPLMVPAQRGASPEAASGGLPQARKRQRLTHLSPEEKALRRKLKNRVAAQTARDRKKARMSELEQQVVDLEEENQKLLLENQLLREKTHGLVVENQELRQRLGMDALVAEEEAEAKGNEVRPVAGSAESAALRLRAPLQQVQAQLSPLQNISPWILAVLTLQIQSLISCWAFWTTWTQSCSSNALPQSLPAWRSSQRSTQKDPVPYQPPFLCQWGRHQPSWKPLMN

For `O=C1O[C@@H]2[C@@H](O)[C@H](O)O[C@@H]2[C@H]1O`, the compound was called inactive in assay [1], in assay [2], in assay [3], in assay [4], in assay [5] and in assay [6]. For the same compound, in [7], the compound was called inactive.
On to `COCCOCCOCCOCCOCCO`, for which the call in assay [1], in [2], in [3], in [4], in [6] and in assay [7] was inactive. The call in assay [8] and in [9] was inactive.
For the compound `COC(=O)Cc1cccc2ccccc12`, the compound was called inactive in [1], in assay [2], in assay [3], in [4], in assay [5] and in assay [7].
On to `CCCCCCCCCOC(C)=O`, for which the outcome in assay [1], in [2], in assay [3], in [4], in assay [5] and in assay [7] was inactive. Also, the compound was classed as inactive in assay [8] and in assay [10].
On to `NNc1nc(-c2ccc(N)cc2)cs1`, for which the compound was classed as inactive in [1], in assay [2], in [3], in assay [4], in assay [5] and in assay [7]. The compound was classed as inactive in assay [8] and in [9].
For `OCCOc1cccc(OCCO)c1`, the compound was called inactive in assay [1], in assay [2], in assay [3], in [4], in [6] and in assay [7]. Further, the compound was classed as inactive in assay [8], in assay [10] and in [9].
With `CC(=O)OCCC(C)CC(C)(C)C` (stereo not drawn), the compound was called inactive in [1], in assay [2], in [3], in [4], in assay [5] and in [7].
For `Clc1cccc(Cl)n1`, the result in assay [1], in assay [2], in [3], in assay [4], in assay [5] and in assay [7] was inactive. The call in assay [8], in [10] and in [9] was inactive.
On to `O=C(O)COCCN1CCN(C(c2ccccc2)c2ccc(Cl)cc2)CC1` (stereo not drawn), for which the compound was called inactive in [1], in assay [2], in assay [3], in [4], in assay [5] and in assay [7]. In addition, the outcome in assay [8] and in [10] was inactive.
In the case of `Nc1ccc(F)c([N+](=O)[O-])c1`, the result in [1], in [2], in [3], in assay [4], in assay [5] and in assay [7] was inactive. In addition, the call in assay [8], in [10] and in assay [9] was inactive.
On to `CC1(CO)CN(c2ccccc2)NC1=O` (stereo not drawn), for which the result in assay [1], in assay [2], in [3], in assay [4] and in assay [7] was inactive.
For `CC(C)c1cccc(O)c1`, the compound was called inactive in assay [1], in assay [2], in assay [3], in [4], in assay [6] and in assay [7]. In addition, the call in assay [8] and in assay [9] was inactive. In addition, in assay [5], the AC50 – broadly, the concentration giving half of the maximal activity seen – was 71.2 µM (active).
In the case of `CC(C)=CCO`, the outcome in assay [1], in assay [2], in assay [3], in assay [5], in assay [6] and in assay [7] was inactive. In addition, the result in assay [8] and in assay [10] was inactive.
Regarding `COc1ccc(NC(=O)CC(C)=O)cc1`, the compound was called inactive in [1], in assay [2], in assay [3], in assay [4], in assay [7] and in assay [8]. Also, in assay [10], the outcome was inactive.
On to `CC(=O)OCCOC(C)=O`, for which the compound was classed as inactive in assay [1], in assay [2], in assay [3], in assay [4], in assay [7] and in assay [8]. Also, the result in [10] was inactive.
Regarding `c1ccc2sc(SN(C3CCCCC3)C3CCCCC3)nc2c1`, the compound was called inactive in [1], in assay [4], in assay [7] and in [8]. Besides, the concentration at half-maximal activity (AC50) in assay [2] is 0.335 µM (active); in assay [3] it was 4.65 µM (active).
Regarding `CCCCC(CC)COCCC#N` (stereo not drawn), the result in assay [1], in [2], in assay [3], in assay [4] and in assay [7] was inactive.
For `CCC(=O)OCCC(C)CCC=C(C)C` (stereo not drawn), the outcome in [1], in assay [2], in [3], in assay [4], in assay [7] and in assay [8] was inactive. In assay [10], the outcome was inactive.
Regarding `CC(CCO)CCCC(C)(C)O` (stereo not drawn), the compound was classed as inactive in assay [1], in [2], in [3], in assay [4], in assay [7] and in [8]. In addition, in [10], the outcome was inactive.
Regarding `C=C(C)C(=O)OCc1ccccc1`, the call in assay [1], in [2], in assay [3], in assay [5], in assay [6] and in assay [7] was inactive. The compound was classed as inactive in assay [8].
With `CCCCN`, the outcome in [1], in assay [2], in assay [3], in assay [4], in assay [7] and in assay [8] was inactive. Also, the result in assay [10] was inactive.
Consider `O=S(=O)(O)c1cccc2c(S(=O)(=O)O)cccc12`, for which the compound was classed as inactive in [1], in assay [2], in assay [3], in assay [4], in assay [7] and in assay [8]. The outcome in assay [10] was inactive.
For the compound `ClCCCl`, the compound was called inactive in [1], in assay [2], in assay [3], in assay [4] and in assay [7].
In the case of `O=C(O)CCCCCCCC(=O)O`, the call in assay [1], in [2], in [3], in assay [4] and in [7] was inactive.
For `CNC(=O)Oc1ccc2c(c1)[C@]1(C)CCN(C)[C@@H]1N2C`, the outcome in assay [1], in assay [2], in [3], in assay [4], in assay [7] and in assay [8] was inactive.
Turning to `C=CCOC(=O)CCC1CCCCC1`, the compound was called inactive in [1], in [2], in [3], in assay [4], in assay [7] and in assay [10].
For `BrC1CCC(Br)C(Br)CCC(Br)C(Br)CCC1Br` (stereo not drawn), the compound was classed as inactive in assay [1], in [2], in assay [5], in assay [6] and in [8]. Moreover, the AC50 was 2.52 µM (active) in assay [3] and 45.5 µM (active) in [7].
In the case of `CC(=O)Nc1ccc(C)cc1C`, the call in [1], in assay [2], in assay [3], in [4], in assay [7] and in [8] was inactive. The outcome in assay [10] and in [9] was inactive.
With `CC(=O)OCc1ccc2c(c1)OCO2`, the result in assay [1], in [2], in [3], in assay [4], in [7] and in assay [10] was inactive.
